Source: PubChem (National Center for Advancing Translational Sciences (NCATS))
BCR signal inh: inhibitors of chronic active B-cell receptor signaling. Potency, µM (doses to about 46.1 µM), for the others: at the top dose activity change, negative = inhibition, most hits filed as inhibitors. AID 493014. hit rate 0.05% among 340,000. ABC-DLBCL IkBa-CBG/CBR reporter, luminescence ratio, 4 h; active = well fitted inhibition curve with a large enough effect in the signal ratio, with a control signal flat, not every such curve was filed as active; inconclusive = small, poorly fitted or top-dose-only effect, or effect the other way, or a change in a side signal; the % refers to the signal ratio;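 also: potency is read from the fitted curve at half-maximal effect; plate controls were basal doxycycline-induced cells for no effect and cells given 10 µM MG132 for full effect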
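Concentration-response series (up to 46 uM) were applied to TMD8 dual-reporter cells for 4 h at 37C with doxycycline. Green/red ratio, after filter-overlap correction, defined %Activity; red signal alone was normalised to basal cells and zero luminescence.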
MCF10A rerep: DNA re-replication induction in MCF 10a cells; MCF 10A DNA re-replication, Hoechst nuclear intensity, 48 h; Potency, µM (highest dose often 46.1 µM), inactives show at the top dose activity, positive = re-replication, usual class: activators; AID 624296; hit rate 2.9% among 350,000; also: potency is read from the fitted curve at half-maximal effect; % of control where 0% means no effect; nearly all actives have a fitted effect of over 50% in size
Gal4-VP16 FLuc: inhibits Gal4-VP16 luciferase reporter, ROR gamma counter-screen | Drosophila S2 Gal4-VP16 UAS-luciferase, luminescence, 20 h | Potency, µM (highest dose often 53.6 µM), inactives show at the highest dose activity, negative = inhibition, actives largely listed as inhibitors | hit rate 3.5% among 310,000;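 also: Gal4-VP16 expression switched on by copper sulfate through the metallothionein promoter; potency is read from the fitted curve at half-maximal effect; % is scaled to controls: 0 for no effect and ±100 for the full control effect; nearly all actives have a fitted effect of over 50% in size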
RORg inh: inhibitors of mouse ROR gamma transcriptional activity; P51450; Drosophila S2 Gal4-RORgamma UAS-luciferase reporter, 20 h; Potency, µM (doses to about 53.6 µM), without a hit: at the top dose activity change, negative = inhibition, most hits filed as inhibitors; hit rate 5.4% among 310,000; also: potency is read from the fitted curve at half-maximal effect; % is scaled to controls: 0 for no effect and ±100 for the full control effect; nearly all actives have a fitted effect of over 60% in size
Target sequence (P51450 whole entry, looked up, the tested form may be a part): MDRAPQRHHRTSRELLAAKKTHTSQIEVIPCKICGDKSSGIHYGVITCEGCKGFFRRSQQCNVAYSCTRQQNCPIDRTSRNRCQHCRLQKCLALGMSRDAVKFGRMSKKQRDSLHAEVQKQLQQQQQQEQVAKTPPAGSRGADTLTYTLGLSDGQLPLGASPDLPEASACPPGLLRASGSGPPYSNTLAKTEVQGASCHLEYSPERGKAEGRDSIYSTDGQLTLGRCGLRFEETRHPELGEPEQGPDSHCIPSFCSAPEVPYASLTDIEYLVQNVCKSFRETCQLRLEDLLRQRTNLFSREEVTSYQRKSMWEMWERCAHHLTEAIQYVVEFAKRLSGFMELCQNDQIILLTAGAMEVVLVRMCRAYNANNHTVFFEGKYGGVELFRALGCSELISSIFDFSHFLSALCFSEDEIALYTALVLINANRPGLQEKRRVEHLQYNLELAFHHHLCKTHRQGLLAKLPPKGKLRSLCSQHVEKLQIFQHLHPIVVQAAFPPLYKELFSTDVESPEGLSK
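Read-out: Photinus luciferase luminescence; inhibitors lower reporter signal. Insect Schneider cells with Gal4-ROR gamma fusion under metallothionein promoter, UAS reporter; 700 uM final copper sulfate induction, 20 hr, ambient temperature.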
Giardia killer: Giardia lamblia killing | Giardia lamblia trophozoite viability | activity change, % at 7.66 µM, hits read low | hit rate 0.15% among 340,000; in the data active = activity change below about -80%; inconclusive = between about -30% and that limit;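 also: parasites exposed to compound for two days anaerobically before the ATP read; % is scaled to controls: 0 for no effect and ±100 for the full control effect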
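Luminescent ATP signal served as the viability read-out, measured 15-30 min after adding ATP detection reagent to trophozoites that had been incubated with compounds for 48 hrs at 37 deg C anaerobically at 100 cells/well.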
SW480 rereplic: inducers of DNA re-replication in SW480 colon cancer cells | SW480 DNA re-replication, Hoechst DNA content imaging, 48 h | Potency, µM (doses to about 46.1 µM), for the others: top-dose re-replication activation, most hits filed as activators | hit rate 1.8% among 340,000 | AID 624297; also: potency is read from the fitted curve at half-maximal effect; % of control where 0% means no effect; nearly all actives have a fitted effect of over 55% in size
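First, 250 cells per well were seeded. Next, compound or vehicle (23 nL) was pinned in, plates sat 48 hr at 37 C. Finally Hoechst was added for 40 min before fluorescence scanning.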
Starred values were filed as active, the others as inactive; [ ] = another dose, or the depositor's remark. Most compounds without a hit are left out; they make up all but 8.3% or so of the library. Unless noted, calls follow the shape of the dose curve; as a rule, active = well fitted curve in the direction sought with a large enough effect; inconclusive = small, poorly fitted or top-dose-only effect, or another doubt; inactive = no such curve, though single readings can be large; an effect the other way counts as inactive or inconclusive.

COC(=O)Oc1ccc(/C=N/NC(=O)CSCc2ccccc2Br)cc1OC was read as BCR signal inh inconclusive, MCF10A rerep inconclusive, Gal4-VP16 FLuc 13µM*, RORg inh inconclusive, Giardia killer -3 and SW480 rereplic -4%.
`COc1ccc(NC(=S)NN2CCOCC2)cc1OC` gave BCR signal inh 10%, MCF10A rerep -3%, Gal4-VP16 FLuc 1%, RORg inh -27%, Giardia killer -5 and SW480 rereplic -6%.
For O=[N+]([O-])c1ccc(N/N=C\c2cccnc2)nc1 the results were BCR signal inh 13%, MCF10A rerep 0%, Gal4-VP16 FLuc 5%, RORg inh -2%, Giardia killer 10 and SW480 rereplic -69%.
Screening CCCn1cc(SCC(=O)Nc2nnc(C)s2)c2ccccc21 returned BCR signal inh 4%, MCF10A rerep 7%, Gal4-VP16 FLuc -2%, RORg inh inconclusive, Giardia killer 13 and SW480 rereplic -12%.
For COc1ccc(Cl)cc1S(=O)(=O)N(C)CC(=O)N1CCOCC1 the results were BCR signal inh 2%, MCF10A rerep 8%, Gal4-VP16 FLuc -7%, RORg inh -15%, Giardia killer -22 and SW480 rereplic -1%.
Screening O=c1[nH]c(SCc2n[nH]c(=S)n2-c2ccccc2)nc2ccccc12 returned BCR signal inh -10%, MCF10A rerep -22%, Gal4-VP16 FLuc 7%, RORg inh -34%, Giardia killer 6 and SW480 rereplic 5%.
Screening CN1c2ccccc2N(C)C1(C)c1ccccc1 returned BCR signal inh 9%, MCF10A rerep inconclusive, Gal4-VP16 FLuc -9%, RORg inh 9%, Giardia killer 1 and SW480 rereplic 5.8µM*.
For Cc1ccc(NC(=O)C(C)N2C(=O)c3ccccc3C2=O)c(C)c1 (centres undefined) the results were BCR signal inh 3%, MCF10A rerep -3%, Gal4-VP16 FLuc -1%, RORg inh -10%, Giardia killer 6 and SW480 rereplic -31%.
Screening FC(F)(F)c1cccc(Oc2nc(-c3ccccc3)nnc2C(F)(F)F)c1 returned BCR signal inh inconclusive, MCF10A rerep 15µM*, Gal4-VP16 FLuc -11%, RORg inh 20%, Giardia killer -4 and SW480 rereplic -2%.
Screening CCOC(=O)c1sc(NC(=O)c2cccc(S(=O)(=O)N3c4ccccc4CC3C)c2)cc1C (centres undefined) returned BCR signal inh 0%, MCF10A rerep 8.2µM*, Gal4-VP16 FLuc -4%, RORg inh inconclusive, Giardia killer 2 and SW480 rereplic inconclusive.
Screening CC1CCC(NC(=O)CNC(=O)Cc2cccc3ccccc23)CC1 (centres undefined) returned BCR signal inh -8%, MCF10A rerep 1%, Gal4-VP16 FLuc 7%, RORg inh -5%, Giardia killer -11 and SW480 rereplic 7%.
For CCN(CC)c1ccc(NC(=O)c2ccc3c(c2)OCO3)cc1 the results were BCR signal inh inconclusive, MCF10A rerep -2%, Giardia killer -11 and SW480 rereplic inconclusive.
`COc1ccc(C(=O)N/N=C/c2ccc(OC(=O)c3ccccc3)cc2)cc1` gave BCR signal inh -14%, MCF10A rerep -7%, Gal4-VP16 FLuc -6%, RORg inh -23%, Giardia killer -2 and SW480 rereplic -8%.
O=CC(O)C(O)C(O)C(O)CO (centres undefined) was read as Gal4-VP16 FLuc 4% and RORg inh 6%.
Screening COc1ccc(OC)c(C(C)NC(=O)C23CC4CC(CC(C4)C2)C3)c1 (centres undefined) returned BCR signal inh -1%, MCF10A rerep 17%, Gal4-VP16 FLuc 1%, RORg inh 16%, Giardia killer -3 and SW480 rereplic -17%.
Screening CCCn1nnnc1NC(=O)c1cccs1 returned BCR signal inh -5%, MCF10A rerep 14%, Gal4-VP16 FLuc 2.8µM*, RORg inh 0.89µM*, Giardia killer 0 and SW480 rereplic 1%.
For COc1ccccc1CNC(=O)CNC(=O)c1ccc(Br)o1 the results were BCR signal inh -4%, MCF10A rerep 18%, Gal4-VP16 FLuc 0%, RORg inh 11%, Giardia killer -4 and SW480 rereplic -33%.
`CCC(=O)Nc1nc2ccccc2n1Cc1ccc(Cl)cc1` gave BCR signal inh inconclusive, MCF10A rerep inconclusive, Gal4-VP16 FLuc 1.3µM*, RORg inh 0.4µM*, Giardia killer -28 and SW480 rereplic inconclusive.
For NS(=O)(=O)c1ccc(N2CCN(CCOc3ccc(Cl)cc3)CC2)nc1 the results were BCR signal inh -2%, MCF10A rerep 2%, Gal4-VP16 FLuc inconclusive, RORg inh inconclusive, Giardia killer -9 and SW480 rereplic inconclusive.
`Cc1cccc(NC(=O)COc2ccc(Br)cc2/C=N/O)c1` gave BCR signal inh inconclusive, MCF10A rerep inconclusive, Gal4-VP16 FLuc 5µM*, RORg inh 5.6µM*, Giardia killer -8 and SW480 rereplic 20%.
`COc1cc(Cl)c(CN2CCC(CCC(=O)NC3CC3)CC2)cc1OC` gave BCR signal inh -3%, MCF10A rerep 0.58µM*, Gal4-VP16 FLuc -8%, RORg inh -1%, Giardia killer -6 and SW480 rereplic -46%.
`Cc1ccc(C)c(NC(=O)NNC(=O)c2cc3ccccc3cc2O)c1` gave BCR signal inh 2%, MCF10A rerep 15µM*, Gal4-VP16 FLuc -7%, RORg inh -15%, Giardia killer 13 and SW480 rereplic -25%.
For CCc1ccccc1NC(=O)CN1CCN(C(=O)CNC(=O)c2ccc(-c3ccccc3)cc2)CC1 the results were BCR signal inh -1%, MCF10A rerep 5.8µM*, Giardia killer 10 and SW480 rereplic 62%.
Screening COc1cc(C=O)ccc1Oc1ccc(S(=O)(=O)N2CCOCC2)cc1[N+](=O)[O-] returned BCR signal inh 0%, MCF10A rerep 3%, Giardia killer -10 and SW480 rereplic -1%.
Screening CSC(=Nc1ccccc1)N=C(SCc1ccccc1)N(C)C returned MCF10A rerep inconclusive, Giardia killer 17 and SW480 rereplic 7.3µM*.
Cc1ccc2c(c1)N(C(=O)CCC(=O)NCc1ccccn1)CC(C)O2 (centres undefined) was read as BCR signal inh 10%, MCF10A rerep 3%, Gal4-VP16 FLuc -5%, RORg inh 5%, Giardia killer -10 and SW480 rereplic -3%.
O=C(C1CCC(CNS(=O)(=O)c2cccs2)CC1)N1CCN(c2ccc(F)cc2)CC1 (centres undefined) was read as BCR signal inh -23%, MCF10A rerep 16µM*, Gal4-VP16 FLuc -29%, RORg inh inconclusive, Giardia killer -24 and SW480 rereplic 26%.
